Results on 36 compounds are retold here after ChEMBL document CHEMBL3433997, “St. Jude Leishmania screening dataset” (2016).

Common to all, as to assay type: functional
Test [1] has as its target Solute carrier family 2, facilitated glucose transporter member 1 (Homo sapiens) (UniProt P11166). Description: ST_JUDE_LEISH: Cytotoxicity at 2uM final concentration against transgenic Leishmania Mexicana promastigotes LmGLUT1 that are glucose transport deficient and complemented with the human glucose transporter GLUT1. Activity is measured by DNA content using SYBR green in vitro.

The target in test [2] is Hexose transporter 1 (Plasmodium falciparum) (UniProt O97467). Description: ST_JUDE_LEISH: Cytotoxicity at 2uM final concentration against transgenic Leishmania Mexicana promastigotes LmPfHT that are glucose transport deficient and complemented with the Plasmodium falciparum hexose transporter. Activity is measured by DNA content using SYBR green in vitro.
Test [3] concerns the target Glucose transporter (Leishmania mexicana) (UniProt O61059). The test can be described thus: ST_JUDE_LEISH: Cytotoxicity at 2uM final concentration against transgenic Leishmania Mexicana promastigotes LmGT2 that are glucose transport deficient and complemented with the L. Mexicana glucose transporter 2. Activity is measured by DNA content using SYBR green in vitro.

Chain of Solute carrier family 2, facilitated glucose transporter member 1 (Homo sapiens) (P11166 whole entry): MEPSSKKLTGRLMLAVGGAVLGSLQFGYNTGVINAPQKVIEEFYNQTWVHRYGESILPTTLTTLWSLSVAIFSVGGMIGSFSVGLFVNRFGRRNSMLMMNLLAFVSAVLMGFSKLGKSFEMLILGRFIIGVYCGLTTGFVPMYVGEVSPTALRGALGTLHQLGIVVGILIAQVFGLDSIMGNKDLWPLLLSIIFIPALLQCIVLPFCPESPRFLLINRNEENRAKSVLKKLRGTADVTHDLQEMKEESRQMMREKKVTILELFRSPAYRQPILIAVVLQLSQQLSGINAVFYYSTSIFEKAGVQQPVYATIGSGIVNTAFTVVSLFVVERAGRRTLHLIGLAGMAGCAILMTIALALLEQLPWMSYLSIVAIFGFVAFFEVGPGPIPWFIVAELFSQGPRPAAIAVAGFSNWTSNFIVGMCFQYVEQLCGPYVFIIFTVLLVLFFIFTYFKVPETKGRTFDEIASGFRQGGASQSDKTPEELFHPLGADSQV

`COc1ccc(CC2(c3ccc(F)cc3)N=C(N)N(CCCc3ccccc3)C2=O)cc1` (stereo not drawn): the inhibition (in general, the drop in the measured response relative to a control, in per cent) in test [1] was 5.85%; in test [2] it was 5.5%; in test [3], 4.39%.

With `CCCCCN1C(=O)N(c2ccc(Cl)c(Cl)c2)C(N(O)C(=O)Nc2ccc(Cl)c(Cl)c2)C1(C)C` (stereo not drawn), the inhibition amounted to 4.79% in test [1], 4.73% in test [2] and 2.87% in test [3].

As for `CC(=O)N/N=C/[C@H](CCc1ccccc1)NC(=O)[C@H](CC(C)C)NC(=O)c1cccc(OCCN2CCOCC2)c1`, the inhibition in test [1] stood at 6.39%; in test [2], 8.07%; in test [3] it was 5.79%.

With `Nc1c(C(=O)NCCCCN2CCN(c3nsc4ccccc34)CC2)sc2ccccc12`, the values for the inhibition in test [1], in test [2] and in test [3] were 5.13%, 4.14% and 2.39%, respectively.

`CCCCNc1cc(NCCCC)c2c(n1)[nH]c1ccccc12`: the inhibition in test [1] was found to be 18.4%; in test [2], 16.6%; in test [3], 4.43%.

`COc1cc2c(cc1OC)C(C(=O)c1ccccc1)=NCC2`: the inhibition was determined as 1.66% in test [1], 2.92% in test [2] and 2.28% in test [3].

With `COC(=O)c1ccc2c(-c3nc4ccc(OC)cc4[nH]3)c[nH]c2c1`, the inhibition in test [1] was determined as 11.5%; in test [2], 10.3%; in test [3] it was 8.93%.

For `C(=C(c1cccs1)c1cccs1)c1ccc(CNC2CCN(Cc3ccccc3)CC2)cc1`, the inhibition stood at 4.45% in test [1], 6.16% in test [2] and 5.77% in test [3].

As to `CNCCNCc1cccc(-c2cccc(-c3nc4cc(C(F)(F)F)ccc4[nH]3)c2)c1`, the inhibition in test [1] came to 2.15%; in test [2], 1.32%; in test [3], 0.13%.

As to `CC(C)COc1ccc(Cl)cc1Cc1ccc(-c2nc3ccc(F)cc3[nH]2)o1`, the inhibition in test [1] is 1.83%; in test [2] it was 0.95%; in test [3], -0.47%.

In the case of `O=C(Nc1ccc(-c2cccc(-c3nc4ccccc4[nH]3)c2)cc1)NC1CC1c1ccccc1` (stereo not drawn), the inhibition in test [1] was 1.87%; in test [2] it was 1.77%; in test [3], -0.17%.

`O=C(Nc1ccc([N+](=O)[O-])cc1)Nc1cc(OCC(F)(F)F)cc(OCC(F)(F)F)c1`: the inhibition in test [1] came out at 4.64%; in test [2], 5.79%; in test [3] it was 4.56%.

For the compound `Cc1ccc(O)cc1C[C@@H]1C(=O)CC[C@@]2(C)[C@H]1CC[C@]2(C)O`, the inhibition in test [1] was -1.27%; in test [2], 1%; in test [3], 2.57%.

For the compound `N#Cc1cccc(C(=O)NC2CCN(c3ccnc(Nc4ccc(F)cc4)n3)C2)c1` (stereo not drawn), the inhibition was found to be 2.56% in test [1], 2.47% in test [2] and 0.63% in test [3].

For `O=C(Nc1ccccc1Br)N[C@@H]1CCN(c2ccnc3ccccc23)C1`, the inhibition came out at 4.02% in test [1], 5.95% in test [2] and 3.01% in test [3].

With `CC(C)C1=NC(=O)c2cc([N+](=O)[O-])ccc2CN1`, the values for the inhibition in test [1], in test [2] and in test [3] were 1.78%, 1.79% and 2.11%, respectively.

Take `COc1ccc2ncc(F)c(CCN3CC[C@H](NCc4cc(C#N)c5c(c4)OCCO5)[C@H](O)C3)c2c1`: the inhibition was determined as 42.4% in test [1], 57.5% in test [2] and 70.8% in test [3].

Turning to `Cc1cc(NCCc2ccccc2)nc(N/C(=N/CC(=O)OC(C)(C)C)Nc2ccc(C(F)(F)F)cc2)n1`, the inhibition in test [1] was 4.08%; in test [2], 0.44%; in test [3] it was 2.34%.

Turning to `CCOc1ccc(-c2nonc2NC(=O)c2ccc(OC(C)C)cc2)cc1OCC`, the inhibition stood at 2.72% in test [1], 1.95% in test [2] and 3.68% in test [3].

Regarding `COc1ccc(-c2ccc(NC(=O)c3ccc(C#N)cc3)cc2)cc1CN1CCCC1`, the inhibition was 1.22% in test [1], 0.11% in test [2] and -3.17% in test [3].

With `NC(=O)c1cccc(Nc2nccc(Nc3ccc(Oc4c(Cl)cccc4Cl)c(Cl)c3)n2)c1`, the values for the inhibition in test [1], in test [2] and in test [3] were 9.27%, 9.62% and 2.92%, respectively.

Consider `Cc1ccccc1C1CCN(C2CCC(NC(=O)c3ccc(-c4ccccn4)s3)CC2)CC1` (stereo not drawn), for which the inhibition is -4.15% in test [1], -2.96% in test [2] and -1.37% in test [3].

For `Cc1ccc(-n2c(Sc3ncnc4sccc34)nnc2N2CCCC2)cc1`, the inhibition in test [1] was 2.72%; in test [2], 2.48%; in test [3], 1.41%.

Consider `CC(C)c1ccc(NC(=O)N2CCc3ccc(OCCN(C(C)C)C(C)C)cc32)c(Br)c1`, for which the figures for the inhibition in test [1], in test [2] and in test [3] were -3.12%, 0.76% and 1.63%, respectively.

With `Cc1oc(-c2ccc(Cl)cc2)cc1C(=O)NCCC1CCN(CCCCCNC(=O)/C=C/c2ccc(Cl)c(Cl)c2)CC1`, the inhibition in test [1] was -0.57%; in test [2], -1.53%; in test [3], -2.41%.

As to `Cc1ccc(S(=O)(=O)N2CCCN(C(=O)c3cc(-c4ccccc4)[nH]n3)CC2)cc1`, the inhibition was -1.48% in test [1], 0.45% in test [2] and 0.04% in test [3].

As to `CN1CCN(c2ccc(Nc3ncc(C#N)c(Nc4ccccc4C(N)=O)n3)cc2)CC1`, the inhibition in test [1] turned out to be 75.6%; in test [2], 81.4%; in test [3] it was 55.1%.

Turning to `COc1ccc2nccc([C@@H](O)CN3CCC(NCc4ccc5sc(=O)[nH]c5c4)CC3)c2c1`, the values for the inhibition in test [1], in test [2] and in test [3] were 1.84%, 5.11% and 1.2%, respectively.

As for `O=C(Nc1ccc(N2CCN(C(=O)/C=C/c3ccccc3)CC2)c(Cl)c1)c1ccc([N+](=O)[O-])o1`, the inhibition stood at 58.5% in test [1], 68% in test [2] and 13.7% in test [3].

As for `Cc1cc(N2CCCC2)nc(Nc2ccc(NC(=O)C3CCCC3)cc2)n1`, the inhibition in test [1] is -0.76%; in test [2], 1.16%; in test [3], 0.83%.

As for `COc1ccc(CCN(Cc2cccs2)C(=O)c2cc3sccc3n2C)cc1OC`, the inhibition was determined as 0.3% in test [1], 0.45% in test [2] and 0.18% in test [3].

Regarding `Clc1ccc(-n2cnc3c(Nc4ccc(Oc5ccccc5)cc4)ncnc32)cc1Cl`, the figures for the inhibition in test [1], in test [2] and in test [3] were 1.38%, 1.39% and -1.22%, respectively.

For the compound `N=C(N)NCCN(Cc1ccccc1)c1ccc(Cl)cc1`, the figures for the inhibition in test [1], in test [2] and in test [3] were 1.36%, -0.96% and 1.25%, respectively.

With `Cc1cc(OCCCNc2nc(NCCc3ccc(O)cc3)nc(N3CCNCC3)n2)c(Cl)c(C)c1Cl`, the figures for the inhibition in test [1], in test [2] and in test [3] were 0.58%, 1.22% and 0.27%, respectively.

Turning to `COc1ccc2nccc([C@@H](O)CN3CCC(CO)(NCc4cc5ccccc5o4)CC3)c2c1`, the inhibition was 7.99% in test [1], 13.3% in test [2] and 1.76% in test [3].

For `Cc1ccc(-c2cnc(N)c3cc(-c4ccnc(N)n4)ccc23)cc1`, the inhibition in test [1] was -0.17%; in test [2], -2.15%; in test [3], -1.88%.
